The whole screen tested about 310,000 compounds, of which about 2,200 (0.71%) showed an effect of 50% or more. Effects have a minus sign here. Many of the other results were omitted from the sample, so strong results are more common in it than they were.

The record followed here is article PMC4336329 (PLoS ONE, 2015).

The target in this experiment is human ether-à-go-go-related gene (hERG) potassium channel (human, UniProt Q12809). Briefly: primary screen, population patch clamp on CHO cells stably expressing hERG; higher = less effect of the substance.
Sequence of human ether-à-go-go-related gene (hERG) potassium channel (Q12809 whole entry, looked up): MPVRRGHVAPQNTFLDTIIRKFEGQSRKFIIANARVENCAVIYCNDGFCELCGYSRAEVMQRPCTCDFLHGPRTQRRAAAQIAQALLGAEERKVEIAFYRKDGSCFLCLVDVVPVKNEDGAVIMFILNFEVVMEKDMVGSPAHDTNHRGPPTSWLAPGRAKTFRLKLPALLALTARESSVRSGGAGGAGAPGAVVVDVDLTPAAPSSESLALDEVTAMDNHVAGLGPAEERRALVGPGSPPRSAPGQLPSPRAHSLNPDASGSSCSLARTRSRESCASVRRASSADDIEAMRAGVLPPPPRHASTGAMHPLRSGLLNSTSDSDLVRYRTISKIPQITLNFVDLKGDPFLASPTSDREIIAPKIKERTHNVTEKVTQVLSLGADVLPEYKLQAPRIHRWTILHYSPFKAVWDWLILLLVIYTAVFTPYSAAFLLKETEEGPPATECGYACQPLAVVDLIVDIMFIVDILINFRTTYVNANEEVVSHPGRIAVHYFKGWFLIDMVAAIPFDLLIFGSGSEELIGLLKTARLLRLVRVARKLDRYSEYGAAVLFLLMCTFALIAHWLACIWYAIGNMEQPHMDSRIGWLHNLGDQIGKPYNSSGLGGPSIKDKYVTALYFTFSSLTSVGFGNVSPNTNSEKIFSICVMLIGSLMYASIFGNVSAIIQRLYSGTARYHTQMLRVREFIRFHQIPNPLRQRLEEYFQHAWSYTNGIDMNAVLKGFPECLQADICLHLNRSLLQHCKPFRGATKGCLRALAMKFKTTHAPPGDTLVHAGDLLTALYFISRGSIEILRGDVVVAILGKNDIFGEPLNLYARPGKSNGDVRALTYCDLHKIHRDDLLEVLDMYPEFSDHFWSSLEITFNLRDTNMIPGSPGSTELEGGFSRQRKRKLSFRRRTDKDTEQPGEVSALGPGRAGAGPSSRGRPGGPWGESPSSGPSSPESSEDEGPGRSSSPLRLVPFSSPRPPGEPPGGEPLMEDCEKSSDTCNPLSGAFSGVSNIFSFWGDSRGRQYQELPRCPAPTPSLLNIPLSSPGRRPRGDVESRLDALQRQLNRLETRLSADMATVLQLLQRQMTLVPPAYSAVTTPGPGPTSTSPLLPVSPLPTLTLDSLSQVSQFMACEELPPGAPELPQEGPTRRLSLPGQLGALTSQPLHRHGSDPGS
As for `CCOc1ccc(-n2c(SCC(=O)Nc3nccs3)nnc2-c2ccoc2C)cc1`, the “hERG current change (%, negative = inhibition) at 1uM” value worked out at -35.1%.

Turning to `O=C(c1cccs1)N1CCN(C(=O)N2CCOCC2)CC1`, the “hERG current change (%, negative = inhibition) at 1uM” value was 15.2%.

Turning to `CC(C)c1ccc(C(N)=S)cc1`, the “hERG current change (%, negative = inhibition) at 1uM” value turned out to be 7.86%.

Take `Cc1ccc(C)c(N2CCN(CCCNC(=O)Cn3cccc3C(=O)c3ccccc3C)CC2)c1`: the “hERG current change (%, negative = inhibition) at 1uM” value is on record as -22.1%.

With `CCCCCC(O)(CCN1CCCCC1)c1ccccc1.Cl` (stereo not shown), the “hERG current change (%, negative = inhibition) at 1uM” value was -84.7%.

For the compound `O=[N+]([O-])c1ccc(C(O)CN2CCN(C/C=C/c3ccccc3)CC2)cc1` (stereo not shown), the “hERG current change (%, negative = inhibition) at 1uM” value was -85.5%.

In the case of `Cc1[nH]nc2c1C(c1ccccc1F)CC(=O)N2` (stereo not shown), the “hERG current change (%, negative = inhibition) at 1uM” value is recorded as -1.84%.

Regarding `COCCCn1c(SCC(=O)Nc2ccc3c(c2)OCCO3)nnc1-c1ccoc1C`, the “hERG current change (%, negative = inhibition) at 1uM” value is recorded as 1.88%.

On to `COc1ccc(CNC(=O)C2(CC3CC(c4ccccc4)=NO3)CCN(C(=O)OC(C)(C)C)CC2)cc1` (stereo not shown), for which the “hERG current change (%, negative = inhibition) at 1uM” value was 2.59%.

For `COc1ccc(OC)c(NC(=O)c2cccc(N3C(=O)C4C5CCC(C5)C4C3=O)c2)c1` (stereo not shown), the “hERG current change (%, negative = inhibition) at 1uM” value was 2.22%.

With `CCCCC(=O)NNC(=S)NC(=O)C(c1ccccc1)c1ccccc1`, the “hERG current change (%, negative = inhibition) at 1uM” value was determined as 12.3%.

For the compound `C=CCc1ccc(OCC(O)CN2CCN(Cc3ccc(Cl)cc3)CC2)c(OC)c1.Cl` (stereo not shown), the “hERG current change (%, negative = inhibition) at 1uM” value was -55.3%.

Regarding `CN(C)CCCN(C(=O)C1=COCCO1)c1nc2ccc(Br)cc2s1.Cl`, the “hERG current change (%, negative = inhibition) at 1uM” value was -25.1%.

Consider `Cc1nonc1OCCN1CCN(c2ccc([N+](=O)[O-])cc2)CC1`, for which the “hERG current change (%, negative = inhibition) at 1uM” value is reported as -100%.

For the compound `O=C1NC(=O)C(CCc2ccncc2)(CCc2ccncc2)C(=O)N1C1CCCCC1`, the “hERG current change (%, negative = inhibition) at 1uM” value is -69.7%.

Regarding `COc1ccc(CN2CCC(C(=O)c3ccc(Cl)cc3)CC2)cc1`, the “hERG current change (%, negative = inhibition) at 1uM” value is given as -80.9%.

In the case of `COc1ccccc1NC(=O)Cn1nnc(-c2ccccc2NC(=O)c2ccco2)n1`, the “hERG current change (%, negative = inhibition) at 1uM” value stood at 14.7%.

`CCOC(=O)c1cnc2ccc(OC)cc2c1NCCc1ccc(OC)c(OC)c1`: the “hERG current change (%, negative = inhibition) at 1uM” value is recorded as -69.5%.

For `O=C(O)C=C(Br)Br`, the “hERG current change (%, negative = inhibition) at 1uM” value came to 7.58%.

With `O=C(CSc1nnc(-c2ccco2)n1Cc1ccccc1)NC(=O)NCc1ccco1`, the “hERG current change (%, negative = inhibition) at 1uM” value amounted to -15.6%.

As to `CC(C)(C)OC(=O)N1CCC(c2cc(-c3cccs3)n[nH]2)CC1`, the “hERG current change (%, negative = inhibition) at 1uM” value worked out at 4.89%.

Take `Cc1ccc(N(CC(O)CN2CCCCC2)S(=O)(=O)c2ccccc2[N+](=O)[O-])cc1` (stereo not shown): the “hERG current change (%, negative = inhibition) at 1uM” value is -48.8%.

As to `Fc1cccc(Cc2noc(CN3CCC(c4ccncc4)CC3)n2)c1`, the “hERG current change (%, negative = inhibition) at 1uM” value turned out to be -1.98%.

For the compound `CCC(=O)n1nc(-c2ccc(Cl)cc2)nc1NCc1ccccc1`, the “hERG current change (%, negative = inhibition) at 1uM” value is recorded as 8.9%.

Turning to `COc1ccc(OCC(=O)N2CCC3(CC2)CC(=O)c2ccccc2O3)cc1`, the “hERG current change (%, negative = inhibition) at 1uM” value is recorded as -70.2%.

On to `O=C(O)C(=O)O.O=[N+]([O-])c1ccc(OCCN2CCNCC2)cc1`, for which the “hERG current change (%, negative = inhibition) at 1uM” value is listed as -52.2%.

On to `CC(=O)Nc1ccc(S(=O)(=O)Nc2ccc(S(=O)(=O)N3CCCC3)cc2)cc1`, for which the “hERG current change (%, negative = inhibition) at 1uM” value is given as 4.58%.

On to `CC(c1ccccc1)C1CC(=O)N(CC(=O)O)C1=O` (stereo not shown), for which the “hERG current change (%, negative = inhibition) at 1uM” value is reported as 16.2%.

On to `COc1ccccc1N/C(N)=N/c1nc(C)cc(C)n1`, for which the “hERG current change (%, negative = inhibition) at 1uM” value stood at -2.38%.

With `Cc1ccccc1NC(=O)c1cccc2c1C(=O)N(C1CCCCC1)C2`, the “hERG current change (%, negative = inhibition) at 1uM” value came out at 15%.

Consider `CCN1CCN(c2nc(-c3ccncc3)nc3ccccc23)CC1`, for which the “hERG current change (%, negative = inhibition) at 1uM” value is -75.6%.

Take `Cn1c(CCN2CCN(c3ccccn3)CC2)nc2cc(NC(=O)COc3ccc([N+](=O)[O-])cc3)ccc21`: the “hERG current change (%, negative = inhibition) at 1uM” value is 9.63%.

In the case of `COc1ccccc1NC(=O)N1CCN(c2ccc3nnc(-c4ccc(F)cc4)n3n2)CC1`, the “hERG current change (%, negative = inhibition) at 1uM” value is reported as 13.5%.

For the compound `COc1cccc(C2CNC3(CCCC(C)C3)c3[nH]c4ccccc4c32)c1OC.Cl` (stereo not shown), the “hERG current change (%, negative = inhibition) at 1uM” value is given as 8.05%.

Turning to `CCOC(=O)c1c(NC(=O)CCS(=O)(=O)c2ccccc2)sc2c1CCN(C)C2.Cl`, the “hERG current change (%, negative = inhibition) at 1uM” value is recorded as -9.18%.

On to `Cc1cc(C)cc(NC(=O)c2ccccc2NC(=O)CCC(=O)O)c1`, for which the “hERG current change (%, negative = inhibition) at 1uM” value is 7.41%.

`CCCCCOc1ccc(/C=C/c2c([N+](=O)[O-])c(=O)n(C)c(=O)n2C)cc1`: the “hERG current change (%, negative = inhibition) at 1uM” value is 12.2%.

Take `CCOc1ccc(NC(=O)CCN2CCN(c3ccccc3)CC2)cc1`: the “hERG current change (%, negative = inhibition) at 1uM” value is listed as 3.48%.

Turning to `CCCN(c1ccc(OCC)cc1)S(=O)(=O)c1ccc2c(c1)CCN2C(=O)CCC(=O)O`, the “hERG current change (%, negative = inhibition) at 1uM” value amounted to 12.5%.

As to `Cc1ccc(Cn2c(SCCN3CCOCC3)nc3c2c(=O)n(C)c(=O)n3C)cc1`, the “hERG current change (%, negative = inhibition) at 1uM” value is -6.9%.

Consider `COCCNC(=O)CSc1nc2sccc2c(=O)n1-c1ccccc1`, for which the “hERG current change (%, negative = inhibition) at 1uM” value is on record as 16.6%.

For `Cc1cccc(CN2C3=NCCCN3c3ccccc32)c1.Cl`, the “hERG current change (%, negative = inhibition) at 1uM” value was -16.9%.

On to `CN(C)C=NC(=O)/C(C#N)=C1\CCc2ccccc2N1`, for which the “hERG current change (%, negative = inhibition) at 1uM” value is 0.195%.

On to `O=C(O)C(=O)O.c1ccc(-c2ccccc2OCCCN2CCCC2)cc1`, for which the “hERG current change (%, negative = inhibition) at 1uM” value is on record as -49.4%.

Turning to `O=C(CN1CCN(c2ccccc2O)CC1)Nc1ccc([N+](=O)[O-])cc1Br`, the “hERG current change (%, negative = inhibition) at 1uM” value turned out to be 7.54%.

As to `COC(=O)c1ccc(CN2CCC(n3nccc3NC(=O)C3CC3)CC2)cc1`, the “hERG current change (%, negative = inhibition) at 1uM” value amounted to -6.68%.

With `O=C(N/N=C/c1cc(Cl)cc([N+](=O)[O-])c1O)C(O)(c1ccccc1)c1ccccc1`, the “hERG current change (%, negative = inhibition) at 1uM” value was -62.4%.

`CCOC(=O)N1CCC(N2CCN(c3cc(C)ccc3C)CC2)CC1`: the “hERG current change (%, negative = inhibition) at 1uM” value is listed as -32.2%.

Take `COc1ccc(C[C@H]2c3cc(O)c(OC)cc3CC[N+]2(C)[O-])cc1O` (stereo partly shown): the “hERG current change (%, negative = inhibition) at 1uM” value is on record as 16.9%.

With `CC(C)Cn1c(SCC(=O)N2CCN(C(=O)c3ccco3)CC2)nc2ccccc2c1=O`, the “hERG current change (%, negative = inhibition) at 1uM” value is -42.9%.

`CCn1cc(C2=NC(C)CO2)c2ccccc21` (stereo not shown): the “hERG current change (%, negative = inhibition) at 1uM” value is on record as -0.637%.

For `COc1ccc(CN2CCC(CO)(Cc3cccc(C(F)(F)F)c3)CC2)cc1Cn1cccn1`, the “hERG current change (%, negative = inhibition) at 1uM” value was -35.3%.

As for `O=C(c1ccco1)N1CCN(C(=O)C2CC(c3ccccc3F)=NO2)CC1` (stereo not shown), the “hERG current change (%, negative = inhibition) at 1uM” value stood at 3.75%.

For the compound `CC(C(=O)NC(=O)NC1CCCCC1)N(C)CC(=O)Nc1ccc(F)c(F)c1F` (stereo not shown), the “hERG current change (%, negative = inhibition) at 1uM” value was 12.1%.

Take `CCOCCCNC(c1ccccc1)c1ccncc1` (stereo not shown): the “hERG current change (%, negative = inhibition) at 1uM” value is on record as 15.3%.
